Measured values taken from PubChem BioAssay AID504850 (National Center for Advancing Translational Sciences (NCATS), 2011).
The whole screen tested about 2,300 compounds, of which about 1,200 (52%) were called active. About 34% were inconclusive and are not listed. The call rests on the fitted dose curve; in most records, active means well fitted inhibition curve with a large enough effect; inconclusive means small, poorly fitted or top-dose-only effect, or effect the other way; inactive means no such curve, though single readings can be large or run the other way. The set was probably picked from earlier hits. This is one part of the list.

Experiment: Confirmation screen for delayed death inhibitors of the malarial parasite plastid, 48 hour incubation; further: nearly all actives have a fitted effect of over 65% in size
Conditions: P. falciparum-infected erythrocytes, luciferase growth; series mostly up to 28.7 µM; activity change, negative = inhibition: at the top concentration
Procedure, shortened: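 Erythrocytes infected with luciferase-expressing P. falciparum (2% hematocrit, 0.1% parasitemia) incubated with compounds 48 hours at 37 C, 5% CO2, in RPMI/Albumax. Growth inhibition scored as reduced luminescence after detection reagent.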
On the % scale 0 is the no-effect control and ±100 the full control effect; potency means the concentration at half of the fitted maximal effect.

Compound | Potency | activity change, negative = inhibition
COc1ccccc1NC(=O)Cn1cnc2sc(C(=O)Nc3ccc(OC)c(OC)c3)c(C)c2c1=O | 12.6 µM (active) | 
CC1S/C(=N/N=C/c2ccco2)N(Cc2ccccc2)C1=O (stereo unspecified) |  | -10.7% (inactive)
COc1cccc(/C=C2\SC(N3CCCC(C)C3)=NC2=O)c1OC (stereo unspecified) | 12.6 µM (active) | 
COc1ccc(N2CCN(C(=O)CSc3nc4cc(OC)c(OC)cc4cc3C#N)CC2)cc1 | 7.94 µM (active) | 
Cc1cccc(NC(=O)COC(=O)c2cccc3c2C(=O)c2ccccc2C3=O)c1C | 15.8 µM (active) | 
CCOc1ccc(Cl)cc1C1=CC(=O)C[C@H](c2ccc(OC)cc2)C1 | 14.1 µM (active) | 
O=C(O)c1cc(-c2ccc3ccccc3c2)nc2ccc(F)cc12 |  | -26.3% (inactive)
O=C(CSc1nnc(-c2ccco2)o1)N1c2ccccc2CCc2ccccc21 | 10 µM (active) | 
Cc1cccc(C)c1Nc1c(-c2ccc(N3CCOCC3)cc2)nc2ncccn12 | 12.6 µM (active) | 
Cc1ccc(NC(=O)c2cc(S(=O)(=O)N3CCc4ccccc43)cn2C)cc1 | 11.2 µM (active) | 
Cc1cccc(NC(=O)C(C)Sc2nc3ccccc3c(=O)n2CCCN2CCOCC2)c1 (stereo unspecified) | 12.6 µM (active) | 
Cc1ccc(-c2nnc(N3CCOCC3)c3ccccc23)cc1S(=O)(=O)NCC1CCCO1 (stereo unspecified) | 7.08 µM (active) | 
CCOC(=O)c1ccc(Nc2nc(=O)c3cccnc3s2)cc1 |  | 8.09% (inactive)
CCN(CC)C1=N/C(=C\c2ccc(OC)cc2)C(=O)N1c1ccccc1 | 14.1 µM (active) | 
Cc1nc([N+](=O)[O-])c(Sc2nc3ccccc3n2C)n1Cc1ccccc1 | 15.8 µM (active) | 
CCCCNC(=O)c1onc(CSc2cccc3ccccc23)c1C(=O)O |  | -3.23% (inactive)
CCCc1c(C)c2cccc(C)c2[nH]c1=O |  | -16.3% (inactive)
Cc1ccc(NC(=O)C(=Cc2ccc(C(=O)O)cc2)C(=O)Nc2ccc(C)cc2C)c(C)c1 | 10 µM (active) | 
O=C(c1ccc(S(=O)(=O)Cc2ccccc2Cl)c([N+](=O)[O-])c1)N1CCOCC1 | 10 µM (active) | 
O=C(Nc1cccc(Br)c1)c1ccc2snnc2c1 |  | 1.09% (inactive)
CCn1cc(C(=O)O)c(=O)c2cc(F)c(N/N=C/c3ccccc3)cc21 | 12.6 µM (active) | 
O=C(Cn1ncc2c3ccccc3n(Cc3cccc(Cl)c3)c2c1=O)NCc1ccccn1 | 14.1 µM (active) | 
CC(=O)N1CCc2cc(S(=O)(=O)N3CC(C)CC(C)C3)ccc21 (stereo unspecified) | 11.2 µM (active) | 
CC(C)c1cc(NC(=O)CCl)on1 | 10 µM (active) | 
O=C(/C=C/c1ccccc1Cl)c1ccccc(=O)c1O | 10 µM (active) | 
COc1cc(/C=C(/C#N)C(=O)NCc2ccccc2)cc(OC)c1OC | 14.1 µM (active) | 
